In PubChem BioAssay (NCI):
Values joined by “and” are separate entries in the source; they are usually repeats but may differ in a detail not shown here. Equal values may be shown once. This is part of a sample that, as a whole, favours compounds with a hit. Of some 83,000 tested, about 20% had one in any assay.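 Values shown are percent growth following 48 h exposure of cells in 96-well plates to a single concentration of compound; below 10 was considered active.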 Unmarked numbers belong to inactive results. Active and inactive are the calls of the source.

Legend:
Assay in all cases: NCI-60 one-dose screen, 48 h (100 = growth as untreated, 0 = no growth, -100 = all killed)
SR leukemia = test system: SR leukemia
RPMI-8226 leukemia = test system: RPMI-8226 leukemia
OVCAR-8 ovarian = test system: OVCAR-8 ovarian
OVCAR-5 ovarian = test system: OVCAR-5 ovarian
OVCAR-4 ovarian = test system: OVCAR-4 ovarian
SK-OV-3 ovarian = test system: SK-OV-3 ovarian
IGROV1 ovarian = test system: IGROV1 ovarian
OVCAR-3 ovarian = test system: OVCAR-3 ovarian
HS 578T breast = test system: HS 578T breast
NCI/ADR-RES ovarian = test system: NCI/ADR-RES ovarian
T-47D breast = test system: T-47D breast
BT-549 breast = test system: BT-549 breast
MDA-MB-435 melanoma = test system: MDA-MB-435 melanoma
SW-620 colon = test system: SW-620 colon
MCF7 breast = test system: MCF7 breast
HCT-116 colon = test system: HCT-116 colon
HCC-2998 colon = test system: HCC-2998 colon
KM12 colon = test system: KM12 colon

Q: What does the source list for Cc1n[nH]c(=O)n(/N=C\c2c[nH]c3ccccc23)c1=O?
A: growth (SR leukemia; 10 µM unless noted): 108%; growth (RPMI-8226 leukemia; 10 µM unless noted): 105%; growth (OVCAR-8 ovarian; 10 µM unless noted): 102%; growth (OVCAR-5 ovarian; 10 µM unless noted): 106%; growth (OVCAR-4 ovarian; 10 µM unless noted): 96.9%; growth (SK-OV-3 ovarian; 10 µM unless noted): 97.2%; growth (IGROV1 ovarian; 10 µM unless noted): 102%; growth (OVCAR-3 ovarian; 10 µM unless noted): 107%; growth (HS 578T breast; 10 µM unless noted): 108%; growth (NCI/ADR-RES ovarian; 10 µM unless noted): 106%; growth (T-47D breast; 10 µM unless noted): 102%; growth (BT-549 breast; 10 µM unless noted): 117%; growth (MDA-MB-435 melanoma; 10 µM unless noted): 107%; growth (SW-620 colon; 10 µM unless noted): 106%; growth (MCF7 breast; 10 µM unless noted): 91.1%; growth (HCT-116 colon; 10 µM unless noted): 113%; growth (HCC-2998 colon; 10 µM unless noted): 108%; growth (KM12 colon; 10 µM unless noted): 105%

Q: CC#C[C@]1(O)CC[C@H]2[C@@H]3CCC4=CC(=O)CCC4=C3[C@@H](c3ccc4c(c3)OCO4)C[C@@]21C was tested. Which growth (SR leukemia; 10 µM) did it give?
A: 60.8%

Q: What about the growth (SR leukemia; 100 µM) of the same compound?
A: -20.8% (active)

Q: And the growth (RPMI-8226 leukemia; 10 µM)?
A: 69.6%

Q: And the growth (RPMI-8226 leukemia; 100 µM)?
A: -35% (active)

Q: And the growth (OVCAR-8 ovarian; 10 µM)?
A: 81.6%

Q: What about the growth (OVCAR-8 ovarian; 100 µM) of the same compound?
A: -13.6% (active)

Q: What about the growth (OVCAR-5 ovarian; 10 µM) of the same compound?
A: 109%

Q: And the growth (OVCAR-5 ovarian; 100 µM)?
A: 14.3%

Q: And the growth (OVCAR-4 ovarian; 10 µM)?
A: 80.9%

Q: What about the growth (OVCAR-4 ovarian; 100 µM) of the same compound?
A: 8.93% (active)

Q: What about the growth (SK-OV-3 ovarian; 10 µM) of the same compound?
A: 87.8%

Q: What about the growth (SK-OV-3 ovarian; 100 µM) of the same compound?
A: -5.43% (active)

Q: And the growth (IGROV1 ovarian; 10 µM)?
A: 86.1%

Q: And the growth (IGROV1 ovarian; 100 µM)?
A: 2.61% (active)

Q: What about the growth (OVCAR-3 ovarian; 10 µM) of the same compound?
A: 78%

Q: What about the growth (OVCAR-3 ovarian; 100 µM) of the same compound?
A: -40.2% (active)

Q: What about the growth (HS 578T breast; 10 µM) of the same compound?
A: 79%

Q: And the growth (HS 578T breast; 100 µM)?
A: 0.161% (active)

Q: And the growth (NCI/ADR-RES ovarian; 10 µM)?
A: 76.7%

Q: What about the growth (NCI/ADR-RES ovarian; 100 µM) of the same compound?
A: -15.3% (active)

Q: And the growth (T-47D breast; 10 µM)?
A: 45%

Q: What about the growth (T-47D breast; 100 µM) of the same compound?
A: -16.5% (active)

Q: And the growth (MDA-MB-435 melanoma; 10 µM)?
A: 94.7%

Q: And the growth (MDA-MB-435 melanoma; 100 µM)?
A: -35.6% (active)

Q: What about the growth (SW-620 colon; 10 µM) of the same compound?
A: 84.7%

Q: And the growth (SW-620 colon; 100 µM)?
A: 4.2% (active)

Q: What about the growth (MCF7 breast; 10 µM) of the same compound?
A: 82.2%

Q: What about the growth (MCF7 breast; 100 µM) of the same compound?
A: -4.09% (active)

Q: And the growth (HCC-2998 colon; 10 µM)?
A: 94.4%

Q: And the growth (HCC-2998 colon; 100 µM)?
A: -22.7% (active)

Q: And the growth (KM12 colon; 10 µM)?
A: 86.3%

Q: What about the growth (KM12 colon; 100 µM) of the same compound?
A: -42.3% (active)

Q: Which results are given for CCCCCCCCCCCCCCCc1ccc(Cl)c(O)c1Cl (tested in a mixture with another compound)?
A: growth (SR leukemia; 0.25 µM): 4.53% (active); growth (SR leukemia; 10 µM): 79.6%; growth (RPMI-8226 leukemia; 10 µM unless noted): 29.8% [0.25 µM]; growth (OVCAR-8 ovarian; 0.25 µM): 36%; growth (OVCAR-8 ovarian; 10 µM): 92.2%; growth (OVCAR-5 ovarian; 0.25 µM): 78.5%; growth (OVCAR-5 ovarian; 10 µM): 106%; growth (OVCAR-4 ovarian; 0.25 µM): 65%; growth (OVCAR-4 ovarian; 10 µM): 115%; growth (SK-OV-3 ovarian; 0.25 µM): 53.5%; growth (SK-OV-3 ovarian; 10 µM): 111%; growth (IGROV1 ovarian; 0.25 µM): 28.7%; growth (IGROV1 ovarian; 10 µM): 97.4%; growth (OVCAR-3 ovarian; 0.25 µM): 65.3%; growth (OVCAR-3 ovarian; 10 µM): 112%; growth (HS 578T breast; 0.25 µM): 63.9%; growth (HS 578T breast; 10 µM): 105%; growth (NCI/ADR-RES ovarian; 0.25 µM): 94.8%; growth (NCI/ADR-RES ovarian; 10 µM): 96.5%; growth (T-47D breast; 0.25 µM): 35.5%; growth (T-47D breast; 10 µM): 85.4%; growth (BT-549 breast; 0.25 µM): 66.2%; growth (BT-549 breast; 10 µM): 103%; growth (MDA-MB-435 melanoma; 0.25 µM): 56%; growth (MDA-MB-435 melanoma; 10 µM): 103%; growth (SW-620 colon; 0.25 µM): 24.4%; growth (SW-620 colon; 10 µM): 101%; growth (HCT-116 colon; 0.25 µM): 21.4%; growth (HCT-116 colon; 10 µM): 75.7%; growth (HCC-2998 colon; 0.25 µM): 38.6%; growth (HCC-2998 colon; 10 µM): 116%; growth (KM12 colon; 0.25 µM): 46%; growth (KM12 colon; 10 µM): 96.7%

Q: With c1ccc(NCc2ccc3c(c2)OCO3)cc1 as the compound, how does the growth (SR leukemia; 10 µM unless noted) read?
A: 92.5% and 92.2%

Q: What about the growth (RPMI-8226 leukemia; 10 µM unless noted) of the same compound?
A: 99.6% and 93.7%

Q: What about the growth (OVCAR-8 ovarian; 10 µM unless noted) of the same compound?
A: 98.1%

Q: What about the growth (OVCAR-5 ovarian; 10 µM unless noted) of the same compound?
A: 110% and 98%

Q: And the growth (OVCAR-4 ovarian; 10 µM unless noted)?
A: 106% and 108%

Q: What about the growth (SK-OV-3 ovarian; 10 µM unless noted) of the same compound?
A: 92.4% and 99.3%

Q: And the growth (IGROV1 ovarian; 10 µM unless noted)?
A: 118% and 102%

Q: And the growth (OVCAR-3 ovarian; 10 µM unless noted)?
A: 103% and 105%

Q: What about the growth (HS 578T breast; 10 µM unless noted) of the same compound?
A: 109% and 104%

Q: What about the growth (NCI/ADR-RES ovarian; 10 µM unless noted) of the same compound?
A: 106% and 105%

Q: And the growth (T-47D breast; 10 µM unless noted)?
A: 94.3% and 110%

Q: And the growth (BT-549 breast; 10 µM unless noted)?
A: 99.4% and 85.2%

Q: And the growth (MDA-MB-435 melanoma; 10 µM unless noted)?
A: 111% and 98.2%

Q: What about the growth (SW-620 colon; 10 µM unless noted) of the same compound?
A: 102% and 101%

Q: And the growth (MCF7 breast; 10 µM unless noted)?
A: 99.7% and 102%

Q: What about the growth (HCT-116 colon; 10 µM unless noted) of the same compound?
A: 103% and 98.3%

Q: And the growth (HCC-2998 colon; 10 µM unless noted)?
A: 102% and 112%

Q: And the growth (KM12 colon; 10 µM unless noted)?
A: 103% and 102%
